Experimental data taken from the supplement of paper PMC10849652.
Of roughly 7,900 targets only a part is listed; those with a hit were picked by preference. About 0.6% of all pairs of compound and target were hits.

Compound: C[C@H](C1=CC=C(C=C1)C(=O)NC2=C3C=CNC3=NC=C2)N
Experiment: log2 fold change, soluble protein after heating vs DMSO (PISA); higher = thermal stabilisation; K562 cells, 10 uM, 30 min; active = over 0.2 and 3.5 SD of the protein, either way, in both replicates (recomputed)
Outline: (§1)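 K562 cells (2×10^6 cells/mL) were treated with 10 μM compound for 30 min, and aliquots were heated for 3 min over 48°C-58°C. Pooled aliquots were extracted in PBS with 0.5% NP-40 at 4°C, and the supernatant after 21,000xg for 90 min was measured by TMTpro 16plex LC-MS/MS with channel sums equalised. Reported thermal stability, relative to control samples and from duplicates, is a log2 fold change.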

UniProt Q9UBV8, sequence (Q9UBV8 whole entry, looked up): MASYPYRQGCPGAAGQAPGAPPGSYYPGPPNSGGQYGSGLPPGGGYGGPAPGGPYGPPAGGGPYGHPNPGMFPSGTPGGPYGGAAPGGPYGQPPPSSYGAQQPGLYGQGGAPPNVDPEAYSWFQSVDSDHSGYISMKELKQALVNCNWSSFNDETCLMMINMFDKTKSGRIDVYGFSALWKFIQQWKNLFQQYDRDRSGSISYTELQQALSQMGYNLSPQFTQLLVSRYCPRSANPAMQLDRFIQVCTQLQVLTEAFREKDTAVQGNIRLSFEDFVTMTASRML
UniProt Q8TBX8, sequence (Q8TBX8 whole entry, looked up): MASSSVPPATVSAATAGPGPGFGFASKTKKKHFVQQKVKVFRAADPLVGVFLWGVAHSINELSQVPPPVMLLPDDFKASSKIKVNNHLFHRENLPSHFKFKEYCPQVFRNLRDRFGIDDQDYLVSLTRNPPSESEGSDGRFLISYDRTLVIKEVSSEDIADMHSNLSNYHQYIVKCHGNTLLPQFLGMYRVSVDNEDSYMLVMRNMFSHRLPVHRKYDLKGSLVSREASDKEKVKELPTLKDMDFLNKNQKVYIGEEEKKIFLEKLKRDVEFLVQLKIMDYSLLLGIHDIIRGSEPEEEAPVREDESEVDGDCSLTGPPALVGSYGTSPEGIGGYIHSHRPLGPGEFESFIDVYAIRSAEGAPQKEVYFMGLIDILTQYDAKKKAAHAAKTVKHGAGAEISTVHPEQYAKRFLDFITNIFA
UniProt O15355, sequence (O15355 whole entry, looked up): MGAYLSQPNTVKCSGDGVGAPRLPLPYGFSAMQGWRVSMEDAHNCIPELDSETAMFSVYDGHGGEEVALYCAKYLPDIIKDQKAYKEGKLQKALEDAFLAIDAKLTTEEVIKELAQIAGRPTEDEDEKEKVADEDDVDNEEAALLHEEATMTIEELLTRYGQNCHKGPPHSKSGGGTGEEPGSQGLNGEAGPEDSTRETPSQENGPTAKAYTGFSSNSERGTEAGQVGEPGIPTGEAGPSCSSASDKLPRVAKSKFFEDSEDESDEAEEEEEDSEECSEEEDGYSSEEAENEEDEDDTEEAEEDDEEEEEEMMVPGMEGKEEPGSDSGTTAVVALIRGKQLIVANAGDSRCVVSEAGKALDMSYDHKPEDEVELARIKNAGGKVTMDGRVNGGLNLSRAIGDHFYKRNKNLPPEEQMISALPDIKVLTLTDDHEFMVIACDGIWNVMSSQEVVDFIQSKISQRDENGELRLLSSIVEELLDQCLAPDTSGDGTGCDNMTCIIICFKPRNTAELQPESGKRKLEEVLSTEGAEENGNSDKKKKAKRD
UniProt P31323, sequence (P31323 whole entry, looked up): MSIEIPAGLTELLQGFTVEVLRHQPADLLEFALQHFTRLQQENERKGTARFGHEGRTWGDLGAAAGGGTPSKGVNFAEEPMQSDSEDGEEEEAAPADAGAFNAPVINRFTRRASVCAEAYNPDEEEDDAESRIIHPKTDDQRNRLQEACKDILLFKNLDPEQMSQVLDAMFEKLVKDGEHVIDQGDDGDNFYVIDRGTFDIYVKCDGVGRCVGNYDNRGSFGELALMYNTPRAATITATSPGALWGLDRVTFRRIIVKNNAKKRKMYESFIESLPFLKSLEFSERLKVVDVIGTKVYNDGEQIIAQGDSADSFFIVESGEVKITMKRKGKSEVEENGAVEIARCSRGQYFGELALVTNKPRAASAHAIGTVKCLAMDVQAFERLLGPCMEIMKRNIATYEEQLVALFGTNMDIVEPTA
UniProt Q13523, sequence (Q13523 whole entry, looked up): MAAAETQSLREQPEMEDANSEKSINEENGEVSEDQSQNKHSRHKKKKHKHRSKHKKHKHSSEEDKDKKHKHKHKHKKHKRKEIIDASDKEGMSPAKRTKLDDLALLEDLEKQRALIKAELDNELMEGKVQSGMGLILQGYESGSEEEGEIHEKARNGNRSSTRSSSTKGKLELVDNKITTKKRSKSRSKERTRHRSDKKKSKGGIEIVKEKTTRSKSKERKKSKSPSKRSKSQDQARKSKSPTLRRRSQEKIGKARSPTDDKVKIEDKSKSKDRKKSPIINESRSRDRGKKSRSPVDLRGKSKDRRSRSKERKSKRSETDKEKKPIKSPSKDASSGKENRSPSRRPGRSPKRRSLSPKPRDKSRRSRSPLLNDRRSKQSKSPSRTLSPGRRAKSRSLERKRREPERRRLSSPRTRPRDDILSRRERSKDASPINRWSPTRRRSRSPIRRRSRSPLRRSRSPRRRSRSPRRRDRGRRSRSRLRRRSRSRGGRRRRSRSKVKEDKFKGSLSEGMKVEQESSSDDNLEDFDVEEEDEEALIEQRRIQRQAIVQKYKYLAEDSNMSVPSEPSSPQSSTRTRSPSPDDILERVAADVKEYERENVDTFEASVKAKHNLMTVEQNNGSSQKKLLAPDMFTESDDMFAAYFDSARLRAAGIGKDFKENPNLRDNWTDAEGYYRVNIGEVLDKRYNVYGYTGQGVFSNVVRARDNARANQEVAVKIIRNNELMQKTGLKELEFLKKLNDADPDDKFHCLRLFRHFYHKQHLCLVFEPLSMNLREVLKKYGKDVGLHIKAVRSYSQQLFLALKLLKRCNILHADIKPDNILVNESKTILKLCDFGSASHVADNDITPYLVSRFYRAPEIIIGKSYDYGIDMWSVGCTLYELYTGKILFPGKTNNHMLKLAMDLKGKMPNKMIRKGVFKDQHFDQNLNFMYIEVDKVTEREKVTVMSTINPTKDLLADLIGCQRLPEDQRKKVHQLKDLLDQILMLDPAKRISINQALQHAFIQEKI
UniProt Q8NBL1, sequence (Q8NBL1 whole entry, looked up): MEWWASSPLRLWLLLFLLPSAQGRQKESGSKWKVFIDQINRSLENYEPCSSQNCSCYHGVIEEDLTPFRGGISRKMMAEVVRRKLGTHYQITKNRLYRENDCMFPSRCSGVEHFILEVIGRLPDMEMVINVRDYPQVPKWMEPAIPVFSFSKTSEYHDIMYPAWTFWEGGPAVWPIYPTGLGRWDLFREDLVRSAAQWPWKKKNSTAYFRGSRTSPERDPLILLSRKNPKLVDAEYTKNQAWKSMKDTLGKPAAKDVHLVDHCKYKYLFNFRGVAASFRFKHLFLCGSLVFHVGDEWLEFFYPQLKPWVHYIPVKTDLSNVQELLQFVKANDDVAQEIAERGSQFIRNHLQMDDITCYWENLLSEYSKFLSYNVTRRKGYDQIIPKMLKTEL
UniProt O00233, sequence (O00233 whole entry, looked up): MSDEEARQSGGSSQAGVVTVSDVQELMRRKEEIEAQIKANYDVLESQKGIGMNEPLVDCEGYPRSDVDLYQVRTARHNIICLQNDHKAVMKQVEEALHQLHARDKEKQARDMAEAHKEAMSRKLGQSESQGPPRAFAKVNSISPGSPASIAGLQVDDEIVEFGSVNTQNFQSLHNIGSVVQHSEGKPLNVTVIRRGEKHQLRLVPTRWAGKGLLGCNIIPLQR
UniProt Q15365, sequence (Q15365 whole entry, looked up): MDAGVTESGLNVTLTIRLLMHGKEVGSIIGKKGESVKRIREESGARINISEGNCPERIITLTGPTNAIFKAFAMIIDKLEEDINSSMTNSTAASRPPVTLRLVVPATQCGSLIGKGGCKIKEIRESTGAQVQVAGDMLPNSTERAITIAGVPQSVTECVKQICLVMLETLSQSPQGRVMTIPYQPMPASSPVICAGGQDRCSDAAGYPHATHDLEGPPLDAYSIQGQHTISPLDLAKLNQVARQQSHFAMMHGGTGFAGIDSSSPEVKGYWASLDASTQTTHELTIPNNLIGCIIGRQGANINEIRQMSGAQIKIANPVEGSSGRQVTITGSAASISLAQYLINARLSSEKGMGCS
UniProt O00232, sequence (O00232 whole entry, looked up): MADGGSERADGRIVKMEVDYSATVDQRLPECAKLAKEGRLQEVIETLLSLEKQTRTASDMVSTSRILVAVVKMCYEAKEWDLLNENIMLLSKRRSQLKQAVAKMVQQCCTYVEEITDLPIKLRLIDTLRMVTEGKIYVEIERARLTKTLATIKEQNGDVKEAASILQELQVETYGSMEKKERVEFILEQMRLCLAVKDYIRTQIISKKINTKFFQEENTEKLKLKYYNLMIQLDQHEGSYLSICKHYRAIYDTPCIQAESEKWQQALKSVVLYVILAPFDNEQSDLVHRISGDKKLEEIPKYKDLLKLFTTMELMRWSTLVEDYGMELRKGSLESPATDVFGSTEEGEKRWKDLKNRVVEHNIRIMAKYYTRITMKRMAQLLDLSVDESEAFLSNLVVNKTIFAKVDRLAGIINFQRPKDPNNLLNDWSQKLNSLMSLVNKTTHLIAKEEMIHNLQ
UniProt Q86YH6, sequence (Q86YH6 whole entry, looked up): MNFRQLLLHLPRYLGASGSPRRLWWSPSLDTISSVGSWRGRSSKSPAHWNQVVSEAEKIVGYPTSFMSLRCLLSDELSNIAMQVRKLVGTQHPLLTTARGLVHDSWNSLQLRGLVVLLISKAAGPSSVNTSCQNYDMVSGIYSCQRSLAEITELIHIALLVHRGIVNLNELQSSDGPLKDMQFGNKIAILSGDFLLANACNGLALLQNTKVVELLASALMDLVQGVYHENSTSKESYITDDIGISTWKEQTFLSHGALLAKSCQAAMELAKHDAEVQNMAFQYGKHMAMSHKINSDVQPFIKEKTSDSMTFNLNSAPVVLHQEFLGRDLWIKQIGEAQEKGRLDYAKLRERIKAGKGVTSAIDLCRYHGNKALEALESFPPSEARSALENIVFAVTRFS
UniProt P07205, sequence (P07205 whole entry, looked up): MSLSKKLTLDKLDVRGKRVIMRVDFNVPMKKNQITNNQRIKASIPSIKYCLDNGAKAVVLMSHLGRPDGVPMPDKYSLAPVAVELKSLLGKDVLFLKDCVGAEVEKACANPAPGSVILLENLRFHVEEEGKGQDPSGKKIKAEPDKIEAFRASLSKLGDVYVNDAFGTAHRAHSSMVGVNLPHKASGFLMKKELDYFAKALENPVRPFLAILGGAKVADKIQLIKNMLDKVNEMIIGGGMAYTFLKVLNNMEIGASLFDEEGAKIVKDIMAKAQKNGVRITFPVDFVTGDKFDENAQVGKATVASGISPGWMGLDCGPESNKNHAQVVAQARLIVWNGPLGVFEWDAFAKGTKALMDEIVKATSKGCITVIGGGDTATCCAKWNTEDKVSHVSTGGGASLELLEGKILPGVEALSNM

log2 fold change, inactive:
PARN (UniProt O95453) -0.025
PEF1 (UniProt Q9UBV8) -0.102
POLD1 (UniProt P28340) -0.025
PARG (UniProt Q86W56) 0.016
PRMT7 (UniProt Q9NVM4) 0.083
PDLIM7 (UniProt Q9NR12) -0.05
POLD3 (UniProt Q15054) -0.076
POLR2A (UniProt P24928) 0.21
PLD3 (UniProt Q8IV08) -0.03
PPIL1 (UniProt Q9Y3C6) 0.012
PPP2R5A (UniProt Q15172) 0.022
PPOX (UniProt P50336) -0.077
PLBD2 (UniProt Q8NHP8) -0.008
PRKAR2B (UniProt P31323) -0.136
PJA2 (UniProt O43164) 0.091
PCBP1 (UniProt Q15365) -0.012
PGK2 (UniProt P07205) -0.002
PSMD6 (UniProt Q15008) 0.052
POLR2K (UniProt P53803) 0.098
PSMD9 (UniProt O00233) -0.059
PDSS2 (UniProt Q86YH6) -0.058
PYGL (UniProt P06737) -0.019
PYGB (UniProt P11216) 0.107
PDE12 (UniProt Q6L8Q7) -0.133
POLR1A (UniProt O95602) 0.125
PBK (UniProt Q96KB5) 0.134
PFAS (UniProt O15067) 0
PRKACA (UniProt P17612) 0.043
PSMD12 (UniProt O00232) 0.073
POGLUT1 (UniProt Q8NBL1) 0.241
PTDSS1 (UniProt P48651) 0.209
PRKAB2 (UniProt O43741) -0.231
PPM1G (UniProt O15355) -0.083
PARL (UniProt Q9H300) -0.011
PIP4K2C (UniProt Q8TBX8) 0.063
PRPF4B (UniProt Q13523) -0.089
POM121 (UniProt Q96HA1) 0.084

Compound: C[C@H](Nc1ncnc2nc[nH]c12)c1cc2cccc(Cl)c2c(=O)n1-c1ccccc1 [duvelisib]
Experiment: as above
Outline: as §1

log2 fold change, inactive:
PARN (UniProt O95453) 0.048
PEF1 (UniProt Q9UBV8) 0.103
POLD1 (UniProt P28340) 0.004
PARG (UniProt Q86W56) -0.005
PRMT7 (UniProt Q9NVM4) 0.037
PDLIM7 (UniProt Q9NR12) 0.019
POLD3 (UniProt Q15054) 0.018
POLR2A (UniProt P24928) 0.06
PLD3 (UniProt Q8IV08) -0.012
PPIL1 (UniProt Q9Y3C6) 0
PPP2R5A (UniProt Q15172) 0.033
PPOX (UniProt P50336) 0.304
PLBD2 (UniProt Q8NHP8) 0.045
PRKAR2B (UniProt P31323) 0.007
PJA2 (UniProt O43164) -0.021
PCBP1 (UniProt Q15365) 0.042
PGK2 (UniProt P07205) 0.062
PSMD6 (UniProt Q15008) -0.071
POLR2K (UniProt P53803) 0.154
PSMD9 (UniProt O00233) 0.038
PDSS2 (UniProt Q86YH6) -0.083
PYGL (UniProt P06737) 0.03
PYGB (UniProt P11216) 0.026
PDE12 (UniProt Q6L8Q7) 0.069
POLR1A (UniProt O95602) 0.111
PBK (UniProt Q96KB5) 0.006
PFAS (UniProt O15067) -0.026
PRKACA (UniProt P17612) -0.02
PSMD12 (UniProt O00232) -0.053
POGLUT1 (UniProt Q8NBL1) -0.021
PTDSS1 (UniProt P48651) -0.225
PRKAB2 (UniProt O43741) -0.154
PPM1G (UniProt O15355) 0.044
PARL (UniProt Q9H300) 0.03
PIP4K2C (UniProt Q8TBX8) 0.047
PRPF4B (UniProt Q13523) -0.081
POM121 (UniProt Q96HA1) -0.022
